The results in this text go back to PubChem BioAssay (EPA / NIEHS).

Inconclusive results are not listed. Activity calls are given as the source filed them. Rule for the calls, unless noted: active = hit-call score of the fitted dose curve at least 0.9, where 1 is the maximum; inactive = score below 0.9.

Assay [1] can be described thus: CCTE_Harrill_HTTr_Viability_MCF7: CCTE's 6-hour Cell Viability Assessment for the High-Throughput Transcriptomics (HTTr) Platform, in MCF-7 cells cultured in DMEM + 10% fetal bovine serum, Harrill Lab (AID 2284010). An outline of the steps: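 Eight-point concentration series, six-hour exposure. Propidium iodide exclusion imaged to assess membrane integrity as a cytotoxicity readout; bidirectional fitting was done with DMSO as negative control and activity baseline.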

A short description of assay [2]: CCTE_Harrill_HTTr_Apoptosis_MCF7: CCTE's 6-hour Apoptosis Assessment for the High-Throughput Transcriptomics (HTTr) Platform, in MCF-7 cells cultured in DMEM + 10% fetal bovine serum, Harrill Lab (AID 2284011). An outline of the steps: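 Apoptosis in MCF-7 cells grown in DMEM with 10% fetal bovine serum was scored after a six hour exposure by high content imaging of caspase-3/7 activation (CellEvent Caspase 3/7 Green), with DMSO serving as negative control and baseline.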

A short description of assay [3]: CCTE_Harrill_HTTr_CellCount_MCF7: CCTE's Cell Proliferation Assessment for the High-Throughput Transcriptomics (HTTr) Platform, Harrill Lab (AID 2284012; active = hit-call score of the fitted dose curve at least 0.9, where 1 is the maximum;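 note: intended direction is loss of nuclei count meaning fewer cells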). An outline of the steps: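 For this full-screen endpoint, MCF-7 cultures received eight compound dilutions for six hours. Well nuclei counts from Hoechst imaging were analyzed relative to DMSO.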
Assay [4] addresses Estrogen receptor (Homo sapiens) (UniProt P03372). The assay is described as follows: CCTE_Deisenroth_AIME_96WELL_LUC_Active: CCTE's 96-well Estrogen Receptor Transactivation Assay with AIME metabolic competence (ERTA luciferase; metabolism positive), Deisenroth Lab (AID 2284023; active = hit-call score of the fitted dose curve at least 0.9, where 1 is the maximum). The method in brief: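 Metabolism-positive mode: induced rat hepatic S9 in alginate microspheres conditions test solutions (0.002 - 200 uM, 10 points) for 2 hours. VM7Luc4E2 ER luciferase reporter cells then exposed 24 h; positive-direction fit against 17beta-estradiol, n=4 typical.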

The target is the same in assay [5]. Put plainly: CCTE_Deisenroth_AIME_96WELL_LUC_Inactive: CCTE's 96-well Estrogen Receptor Transactivation Assay without AIME metabolic competence (ERTA luciferase; metabolism negative), Deisenroth Lab (AID 2284025; active = hit-call score of the fitted dose curve at least 0.9, where 1 is the maximum). The method in brief:
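Metabolism-negative arm: chemicals (0.002–200 uM, 10 points) incubated 2 h with alginate-water microspheres, then medium moved onto VM7Luc4E2 cells for 24 h luciferase read-out. Positive direction vs 17beta-estradiol; n≥4 experiments.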

Assay [6] in a line: CCTE_Deisenroth_AIME_96WELL_CTox_Active: Cytotoxicity Assessment (CTOX) in CCTE's 96-well Estrogen Receptor Transactivation Assay with AIME metabolic competence (metabolism positive), Deisenroth Lab (AID 2284028; active = hit-call score of the fitted dose curve at least 0.9, where 1 is the maximum). The method in brief: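 Cytotoxicity in VM7Luc4E2 breast cells after 24 h exposure to medium from a 2 h metabolic pre-incubation with induced rat hepatic S9 in alginate microspheres; fluorescent live-cell protease readout, 10-point series 0.002–200 uM, n=4.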

Chain of Estrogen receptor (Homo sapiens) (P03372 whole entry, looked up): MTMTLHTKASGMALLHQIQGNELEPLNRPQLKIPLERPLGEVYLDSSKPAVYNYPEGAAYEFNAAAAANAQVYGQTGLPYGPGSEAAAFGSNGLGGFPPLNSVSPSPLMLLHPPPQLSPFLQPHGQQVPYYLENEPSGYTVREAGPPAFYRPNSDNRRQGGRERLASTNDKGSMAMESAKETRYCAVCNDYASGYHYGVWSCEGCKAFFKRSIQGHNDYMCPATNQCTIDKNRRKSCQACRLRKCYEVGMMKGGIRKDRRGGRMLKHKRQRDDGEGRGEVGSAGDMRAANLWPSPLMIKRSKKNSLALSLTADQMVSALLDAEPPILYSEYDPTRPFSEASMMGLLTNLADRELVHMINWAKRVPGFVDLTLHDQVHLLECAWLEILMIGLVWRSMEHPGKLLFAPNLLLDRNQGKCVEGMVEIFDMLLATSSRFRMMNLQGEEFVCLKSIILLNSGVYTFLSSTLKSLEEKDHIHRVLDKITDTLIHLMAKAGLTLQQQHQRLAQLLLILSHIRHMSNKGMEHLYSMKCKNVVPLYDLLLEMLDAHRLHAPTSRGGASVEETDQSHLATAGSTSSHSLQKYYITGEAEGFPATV

`O=C(O)[C@H](O)[C@@H](O)C(=O)O`: the outcome in assay [1] and in assay [2] was inactive.
As to `O=C(O)c1cccc(C[C@@H]2COc3ccc(OCc4nc5cc(F)ccc5s4)cc3[C@@H]2O)c1`, the result in assay [1] and in assay [2] was inactive.
Take `c1ccc2c(c1)-c1cccc3c1c-2cc1ccccc13`: the result in assay [1], in assay [2] and in assay [3] was inactive.
In the case of `CC(=O)c1ccccc1`, the outcome in assay [1], in assay [2] and in assay [3] was inactive.
In the case of `CC1(C)C(=O)N(Cl)C(=O)N1Cl`, the result in assay [1], in assay [2] and in assay [3] was inactive.
As for `C[C@]12C=CC(=O)C=C1CC[C@H]1[C@@H]3C[C@@H](O)[C@](O)(C(=O)CO)[C@@]3(C)C[C@H](O)[C@@]12F`, the result in assay [1], in assay [2] and in assay [3] was inactive.
Regarding `OCCNCCO`, the outcome in assay [1], in assay [2] and in assay [3] was inactive.
`O=C(O)CO`: the result in assay [1] and in assay [2] was inactive.
`CCCCOC(=O)c1ccccc1`: the result in assay [1], in assay [2] and in assay [3] was inactive.
For the compound `CCCCCOC(C)=O`, the result in assay [1] and in assay [2] was inactive.
With `CCn1nc(C)c2c1C(=O)NCC(c1ccc(O)cc1)=N2`, the outcome in assay [1], in assay [2] and in assay [3] was inactive.
Regarding `Cc1nc(-c2ccccn2)ncc1C(=O)Nn1cc(C)c2cc(F)ccc21`, the result in assay [1], in assay [2] and in assay [3] was inactive.
On to `C=CN1CCCC1=O`, for which the result in assay [1], in assay [2] and in assay [3] was inactive.
Consider `O=C(N[C@H](CO)[C@H](O)c1ccc([N+](=O)[O-])cc1)C(Cl)Cl`, for which the result in assay [1], in assay [2] and in assay [3] was inactive.
Take `OC[C@H]1O[C@@H]2O[C@H]3[C@H](O)[C@@H](O)[C@@H](O[C@H]4[C@H](O)[C@@H](O)[C@@H](O[C@H]5[C@H](O)[C@@H](O)[C@@H](O[C@H]6[C@H](O)[C@@H](O)[C@@H](O[C@H]7[C@H](O)[C@@H](O)[C@@H](O[C@H]1[C@H](O)[C@H]2O)O[C@@H]7CO)O[C@@H]6CO)O[C@@H]5CO)O[C@@H]4CO)O[C@@H]3CO`: the result in assay [1], in assay [2] and in assay [3] was inactive.
Regarding `O=C(NO)C1(NS(=O)(=O)c2ccc(Oc3ccc(F)cc3)cc2)CCOCC1`, the result in assay [1], in assay [2] and in assay [3] was inactive.
Turning to `CCOc1ccc2[nH]cc(C(=O)NCc3ccccc3)c(=O)c2n1`, the result in assay [1], in assay [2] and in assay [3] was inactive.
As to `NC(=O)NN=Cc1ccc([N+](=O)[O-])o1`, the outcome in assay [1] and in assay [2] was inactive.
As to `O=C(O)c1ccc2c(c1)nc(C(=O)NC1CCN(C3CC3)CC1)n2Cc1cc(-c2ccc(Cl)s2)on1`, the result in assay [1], in assay [2] and in assay [3] was inactive.
For the compound `CCN(CC)C(=S)SSC(=S)N(CC)CC`, the outcome in assay [1], in assay [2], in assay [3], in assay [4], in assay [5] and in assay [6] was inactive.
As for `NC(=O)N1c2ccccc2C=Cc2ccccc21`, the outcome in assay [1], in assay [2] and in assay [3] was inactive.
For `Cn1cc[nH]c1=S`, the result in assay [1], in assay [2] and in assay [3] was inactive.
`CCCCCCCCN(C)C`: the outcome in assay [1], in assay [2] and in assay [3] was inactive.
Take `COS(C)(=O)=O`: the outcome in assay [1], in assay [2] and in assay [3] was inactive.
Turning to `NNC(=O)c1ccncc1`, the outcome in assay [1] and in assay [2] was inactive.
Consider `CCCCCCOC(=O)CC(CC(=O)OCCCCCC)(OC(=O)CCC)C(=O)OCCCCCC`, for which the outcome in assay [1], in assay [2] and in assay [3] was inactive.
For `C[C@@H](Oc1ccc(CNC(=O)c2cccnc2Oc2ccc3c(c2)OCO3)c(F)c1)C(=O)O`, the outcome in assay [1], in assay [2] and in assay [3] was inactive.
`CCc1cccc(CC)c1N`: the result in assay [1], in assay [2] and in assay [3] was inactive.
For `CCCC(CCC)C(=O)O`, the outcome in assay [1], in assay [2] and in assay [3] was inactive.
As for `CCCOc1ccc(S(=O)(=O)N2CCN(CC)CC2)cc1-c1nc2c(CC)n(Cc3ccccn3)nc2c(=O)[nH]1`, the outcome in assay [1] and in assay [2] was inactive.
With `O=C1CN(N=Cc2ccc([N+](=O)[O-])o2)C(=O)N1`, the outcome in assay [1], in assay [2] and in assay [3] was inactive.
For the compound `CC(C)CCCCCCOC(=O)C1CCCCC1C(=O)OCCCCCCC(C)C` (configuration not stated), the result in assay [1] and in assay [2] was inactive.
For `NC(=O)N(O)[C@@H]1COc2cc(OCc3ccccc3)ccc21`, the result in assay [1], in assay [2] and in assay [3] was inactive.
On to `CCCCN1C(=O)[C@@H]([C@H](O)C2CCCCC2)NC(=O)C12CCN(Cc1ccc(Oc3ccc(C(=O)O)cc3)cc1)CC2`, for which the outcome in assay [1], in assay [2] and in assay [3] was inactive.
On to `NC(N)=O`, for which the result in assay [1], in assay [2] and in assay [3] was inactive.
For `OC(Cn1cncn1)(Cn1cncn1)c1ccc(F)cc1F`, the result in assay [1] and in assay [2] was inactive.
